In PubChem BioAssay (Tox21):
Inconclusive results are not listed. Entries that show only a call come without a potency. Values without a mark were called inactive. Activity calls are given as the source filed them. The call rests on the fitted dose curve; in most records, active means well fitted curve in the direction sought with a large enough effect in the repeat runs; inconclusive means weak or mixed curves; inactive means no such curve, though single readings can be large; an effect the other way counts as inactive or inconclusive.

target: Cytochrome P450 2C9 (Homo sapiens) (UniProt P11712); experiment: Cytochrome P450 Family 2 Subfamily C Member 9 (CYP2C9) small molecule antagonists: luciferase reporter qHTS assay (AID 1671198); conditions: P450-Glo CYP2C9 enzyme assay, luciferin luminescence; series mostly up to 53 µM
Procedure, shortened: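 CYP2C9 activity was measured with a P450-Glo proluciferin substrate. Enzyme–substrate mix was held with compound for 10 min at room temperature, then NADPH regeneration solution was added for 1 h at 37C. Luciferin product was read as luminescence.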
Further: nearly all actives have a fitted effect of over 50% in size.
Potency means the concentration at half of the fitted maximal effect.

Chain of Cytochrome P450 2C9 (Homo sapiens) (P11712 whole entry, looked up): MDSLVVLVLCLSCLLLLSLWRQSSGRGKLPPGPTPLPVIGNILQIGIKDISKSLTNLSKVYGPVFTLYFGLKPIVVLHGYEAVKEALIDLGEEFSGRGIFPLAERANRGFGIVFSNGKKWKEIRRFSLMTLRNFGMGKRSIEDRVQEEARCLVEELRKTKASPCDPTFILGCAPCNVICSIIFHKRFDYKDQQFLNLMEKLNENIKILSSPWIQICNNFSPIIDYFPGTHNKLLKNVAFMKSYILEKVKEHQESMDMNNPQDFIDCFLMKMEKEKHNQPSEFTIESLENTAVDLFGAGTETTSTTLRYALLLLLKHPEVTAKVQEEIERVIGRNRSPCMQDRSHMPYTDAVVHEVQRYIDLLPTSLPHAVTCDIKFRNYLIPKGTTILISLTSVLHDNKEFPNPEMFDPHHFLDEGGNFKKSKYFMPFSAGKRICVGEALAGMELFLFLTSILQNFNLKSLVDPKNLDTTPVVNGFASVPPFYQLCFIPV

| SMILES | Potency |
| --- | --- |
| CC1CN(c2ccccc2)NC1=O (stereo unspecified) | 20 µM (active) |
| CCN(CC)C(=O)N(CC)CC | inactive |
| CCCCCCC | inactive |
| C[C@@H](N)C(=O)O | inactive |
| O=C(CCCl)NCc1ccccc1 | inactive |
| CC(C)O | inactive |
| CC(C)=CCCC(C)CCOC=O (stereo unspecified) | 71 µM (active) |
| O=c1[nH]cnc2c1ncn2[C@@H]1O[C@H](CO)[C@@H](O)[C@H]1O | inactive |
| CN(C)CCOc1ccccc1Cc1ccccc1 | inactive |
| CCN(CC)CCNC(=O)COc1ccc(Cl)cc1 | inactive |
| CC(C)=CCC[C@](C)(O)[C@@H]1CC=C(C)CC1 | 31.7 µM (active) |
| CCCCCCCCOC(=O)CCCCCCCCC(=O)OCCCCCCCC | inactive |
| CCCCCCOc1ccc(N)cc1 | 22.4 µM (active) |
| CCc1cc2cc(OC)c(OC)cc2c(Cc2ccccc2)n1 | 15.5 µM (active) |
| CCCC1CCC(=O)O1 (stereo unspecified) | inactive |
| CCCCOc1cc(C(=O)NCCN(CC)CC)c2ccccc2n1 | inactive |
| O=S(=O)(O)C(F)(F)F | inactive |
| COC(=O)c1ccc(OC)cc1 | inactive |
| Cc1nc(N)nc(N)c1-c1ccc(Cl)c(Cl)c1 | inactive |
| C=CC(C)(O)CC/C=C(\C)CCC=C(C)C (stereo unspecified) | 31.7 µM (active) |
| Oc1ccccc1F | inactive |
| O=C(O)c1ccccc1Nc1cc(Cl)ccc1C(=O)O | inactive |
| C[C@]12C(=O)OC(=O)[C@H]1[C@H]1C=C[C@@H]2C1 | inactive |
| COC(C)CCO (stereo unspecified) | inactive |
| Cc1cccc(C)c1NC(=O)CN1CCCCCC1 | inactive |
| Clc1cccc(-c2cc(Cl)cc(Cl)c2)c1 | 38.5 µM (active) |
| C=CC1CO1 (stereo unspecified) | inactive |
| CCCOc1ccc2c(c1)CC[C@@H]1[C@@H]2CC[C@]2(C)C(OC)CC[C@@H]12 (stereo partly specified) | 34.7 µM (active) |

target: Cytochrome P450 1A2 (Homo sapiens) (UniProt P05177); experiment: Cytochrome P450 Family 1 Subfamily A Member 2 (CYP1A2) small molecule antagonists: luciferase reporter qHTS assay (AID 1671199); conditions: P450-Glo CYP1A2 enzyme, luciferin luminescence, 1 h; series mostly up to 53 µM
Procedure, shortened: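 Room-temperature CYP1A2 reaction with proluciferin substrate: compounds added from DMSO, 10 min preincubation, NADPH regeneration for 1 h. Luciferin detection reagent then added; luminescence recorded as RLU.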

Chain of Cytochrome P450 1A2 (Homo sapiens) (P05177 whole entry, looked up): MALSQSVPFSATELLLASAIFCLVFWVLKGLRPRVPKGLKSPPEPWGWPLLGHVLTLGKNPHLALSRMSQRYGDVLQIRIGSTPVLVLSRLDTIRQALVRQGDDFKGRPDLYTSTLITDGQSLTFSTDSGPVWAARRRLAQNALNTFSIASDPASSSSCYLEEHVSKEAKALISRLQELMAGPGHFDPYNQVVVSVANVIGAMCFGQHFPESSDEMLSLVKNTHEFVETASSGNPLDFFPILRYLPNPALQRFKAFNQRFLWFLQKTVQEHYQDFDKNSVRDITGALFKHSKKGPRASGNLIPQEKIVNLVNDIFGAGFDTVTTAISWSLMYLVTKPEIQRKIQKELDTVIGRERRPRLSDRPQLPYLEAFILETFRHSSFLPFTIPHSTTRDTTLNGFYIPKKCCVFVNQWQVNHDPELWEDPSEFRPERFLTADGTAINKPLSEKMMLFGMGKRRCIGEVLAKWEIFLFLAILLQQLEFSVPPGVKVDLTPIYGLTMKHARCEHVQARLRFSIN

| SMILES | Potency |
| --- | --- |
| CC1CN(c2ccccc2)NC1=O (stereo unspecified) | 22.4 µM (active) |
| CN(C)C(=O)NC1(c2ccccc2)CCN(CCC[C@]2(c3ccc(Cl)c(Cl)c3)CCCN(C(=O)c3ccccc3)C2)CC1 | inactive |
| C=CCCCCCCCCO | 39.9 µM (active) |
| CC(C)=CCC[C@](C)(O)[C@@H]1CC=C(C)CC1 | 39.9 µM (active) |
| CCCCCCCCOC(=O)CCCCCCCCC(=O)OCCCCCCCC | inactive |
| CCc1cc2cc(OC)c(OC)cc2c(Cc2ccccc2)n1 | 6.45 µM (active) |
| CC1(C)C(=O)N(Cl)C(=O)N1Br | inactive |
| c1ccc(CN(CC2=NCCN2)c2ccccc2)cc1 | inactive |
| O=S(=O)(O)C(F)(F)F | inactive |
| C=CC(C)(O)CC/C=C(\C)CCC=C(C)C (stereo unspecified) | 31.7 µM (active) |
| COC(C)CCO (stereo unspecified) | inactive |
| CS(=O)(=O)c1ccc([C@@H](O)[C@@H](CF)NC(=O)C(Cl)Cl)cc1 | inactive |
| CC(Oc1c(Cl)cccc1Cl)C1=NCCN1 (stereo unspecified) | 12.9 µM (active) |

target: Voltage-gated inwardly rectifying potassium channel KCNH2 (Homo sapiens) (UniProt Q12809); experiment: Human Ether-a-go-go-Related Gene (hERG) channel small molecule antagonists: fluorescence cell-based qHTS assay (AID 1671200); conditions: hERG-U2OS cells, FluxOR thallium flux fluorescence; series mostly up to 76.8 µM;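 on activity change, negative = inhibition: hERG-expressing U2OS cells given a thallium stimulus after FluxOR II dye loading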
Procedure, shortened: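 Channel function was assessed by thallium flux. Cells seeded the previous day and kept at 37 C took up FluxOR II dye over 1 h in the dark at room temperature, then sat another 10 min before stimulation.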

Chain of Voltage-gated inwardly rectifying potassium channel KCNH2 (Homo sapiens) (Q12809 whole entry, looked up): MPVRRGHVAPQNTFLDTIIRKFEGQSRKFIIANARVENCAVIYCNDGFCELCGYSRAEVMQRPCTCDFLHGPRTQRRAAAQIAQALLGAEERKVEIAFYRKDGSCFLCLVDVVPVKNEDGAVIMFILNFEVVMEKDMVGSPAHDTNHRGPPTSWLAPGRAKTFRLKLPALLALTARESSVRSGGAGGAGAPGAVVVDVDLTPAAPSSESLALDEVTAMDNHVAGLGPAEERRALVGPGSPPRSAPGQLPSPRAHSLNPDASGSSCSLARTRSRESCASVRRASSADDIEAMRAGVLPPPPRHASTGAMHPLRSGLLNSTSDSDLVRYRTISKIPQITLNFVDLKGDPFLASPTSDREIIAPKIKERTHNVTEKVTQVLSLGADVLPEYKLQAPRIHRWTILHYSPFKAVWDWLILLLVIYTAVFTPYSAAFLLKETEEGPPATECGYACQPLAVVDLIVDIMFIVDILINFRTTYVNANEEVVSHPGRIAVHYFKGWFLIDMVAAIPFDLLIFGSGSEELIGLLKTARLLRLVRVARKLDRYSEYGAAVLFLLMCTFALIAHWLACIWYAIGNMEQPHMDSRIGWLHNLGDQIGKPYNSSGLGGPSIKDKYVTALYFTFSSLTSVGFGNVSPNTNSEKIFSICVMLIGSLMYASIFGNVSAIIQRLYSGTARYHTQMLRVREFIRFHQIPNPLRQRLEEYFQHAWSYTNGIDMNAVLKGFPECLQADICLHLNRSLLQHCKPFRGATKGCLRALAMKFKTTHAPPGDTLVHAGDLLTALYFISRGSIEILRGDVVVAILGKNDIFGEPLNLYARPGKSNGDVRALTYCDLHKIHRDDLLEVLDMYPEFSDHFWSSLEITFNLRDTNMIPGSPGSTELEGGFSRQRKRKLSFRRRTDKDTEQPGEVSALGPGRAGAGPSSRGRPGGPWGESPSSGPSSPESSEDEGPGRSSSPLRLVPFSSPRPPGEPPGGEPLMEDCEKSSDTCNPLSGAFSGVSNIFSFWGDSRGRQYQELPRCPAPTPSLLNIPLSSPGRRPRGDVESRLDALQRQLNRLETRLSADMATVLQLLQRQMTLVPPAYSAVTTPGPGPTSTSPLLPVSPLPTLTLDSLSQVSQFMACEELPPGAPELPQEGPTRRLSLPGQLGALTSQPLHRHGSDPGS

| SMILES | Potency | activity change, negative = inhibition |
| --- | --- | --- |
| CC1CN(c2ccccc2)NC1=O (stereo unspecified) | inactive |  |
| CCN(CC)C(=O)N(CC)CC | inactive |  |
| CCCCCCC | inactive |  |
| C[C@@H](N)C(=O)O | inactive |  |
| O=C(CCCl)NCc1ccccc1 | inactive |  |
| CC(C)O | inactive |  |
| CC(C)=CCCC(C)CCOC=O (stereo unspecified) | inactive |  |
| OCCN(CCO)c1ccccc1 | inactive |  |
| CCOC(=O)CS | inactive |  |
| CN(C)C(=O)NC1(c2ccccc2)CCN(CCC[C@]2(c3ccc(Cl)c(Cl)c3)CCCN(C(=O)c3ccccc3)C2)CC1 | 2.08 µM (active) |  |
| CC1(O)CSC(C)(O)CS1 (stereo unspecified) | inactive |  |
| O=c1[nH]cnc2c1ncn2[C@@H]1O[C@H](CO)[C@@H](O)[C@H]1O | inactive |  |
| CN(C)CCOc1ccccc1Cc1ccccc1 | 7.56 µM (active) |  |
| CCN(CC)CCNC(=O)COc1ccc(Cl)cc1 | 13.4 µM (active) |  |
| C=CCCCCCCCCO | inactive |  |
| N#Cc1ccc(C(c2ccc(C#N)cc2)n2cncn2)cc1 | inactive |  |
| CCCCCCCCOC(=O)CCCCCCCCC(=O)OCCCCCCCC | inactive |  |

| SMILES | Potency | activity change, negative = inhibition |
| --- | --- | --- |
| CCCCCCOc1ccc(N)cc1 | inactive |  |
| CCCC1CCC(=O)O1 (stereo unspecified) | inactive |  |
| CC1(C)C(=O)N(Cl)C(=O)N1Br | inactive |  |
| c1ccc(CN(CC2=NCCN2)c2ccccc2)cc1 | 19 µM (active) |  |
| CCCCOc1cc(C(=O)NCCN(CC)CC)c2ccccc2n1 | 5.35 µM (active) |  |
| O=S(=O)(O)C(F)(F)F | inactive |  |
| COC(=O)c1ccc(OC)cc1 | inactive |  |
| Oc1ccccc1F | inactive |  |
| O=C(O)c1ccccc1Nc1cc(Cl)ccc1C(=O)O |  | 6.42% [at 15.8 µM] |
| C[C@]12C(=O)OC(=O)[C@H]1[C@H]1C=C[C@@H]2C1 | inactive |  |
| COC(C)CCO (stereo unspecified) | inactive |  |
| Cc1cccc(C)c1NC(=O)CN1CCCCCC1 | inactive |  |
| Clc1cccc(-c2cc(Cl)cc(Cl)c2)c1 | inactive |  |
| C=CC1CO1 (stereo unspecified) | inactive |  |
| CCCOc1ccc2c(c1)CC[C@@H]1[C@@H]2CC[C@]2(C)C(OC)CC[C@@H]12 (stereo partly specified) | inactive |  |
| CS(=O)(=O)c1ccc([C@@H](O)[C@@H](CF)NC(=O)C(Cl)Cl)cc1 | inactive |  |
| CC(Oc1c(Cl)cccc1Cl)C1=NCCN1 (stereo unspecified) | inactive |  |

target: Cytochrome P450 3A4 (Homo sapiens) (UniProt P08684); experiment: Cytochrome P450 Family 3 Subfamily A Member 4 (CYP3A4) small molecule antagonists: luciferase reporter qHTS assay (AID 1671201); conditions: P450-Glo CYP3A4 enzyme, luciferin luminescence, 1 h; series mostly up to 115 µM
Procedure, shortened: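 Compounds in DMSO were pin-transferred onto CYP3A4 enzyme-substrate mix and held 10 min at room temperature. NADPH regenerating solution started the reaction for 1 h; luciferin detection reagent stopped it, and luminescence was read after 20 min.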

Chain of Cytochrome P450 3A4 (Homo sapiens) (P08684 whole entry, looked up): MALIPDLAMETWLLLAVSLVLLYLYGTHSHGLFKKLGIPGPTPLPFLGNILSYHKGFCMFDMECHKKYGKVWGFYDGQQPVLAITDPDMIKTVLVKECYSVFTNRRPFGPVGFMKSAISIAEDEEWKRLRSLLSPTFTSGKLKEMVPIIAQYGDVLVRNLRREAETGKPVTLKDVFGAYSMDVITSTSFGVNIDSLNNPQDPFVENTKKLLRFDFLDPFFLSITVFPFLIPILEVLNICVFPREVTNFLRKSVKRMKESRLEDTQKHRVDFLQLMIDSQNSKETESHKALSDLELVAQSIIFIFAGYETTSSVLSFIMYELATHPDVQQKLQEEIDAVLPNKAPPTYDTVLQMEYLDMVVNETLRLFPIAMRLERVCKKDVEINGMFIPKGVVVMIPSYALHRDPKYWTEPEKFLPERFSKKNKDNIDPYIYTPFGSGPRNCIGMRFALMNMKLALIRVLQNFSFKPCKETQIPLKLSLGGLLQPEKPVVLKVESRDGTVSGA

| SMILES | Potency | activity change, negative = inhibition |
| --- | --- | --- |
| CCN(CC)C(=O)N(CC)CC | inactive |  |
| CCCCCCC | inactive |  |
| C[C@@H](N)C(=O)O | inactive |  |
| O=C(CCCl)NCc1ccccc1 | inactive |  |
| CC(C)O | inactive |  |
| CC(C)=CCCC(C)CCOC=O (stereo unspecified) | 35.6 µM (active) |  |
| OCCN(CCO)c1ccccc1 | inactive |  |
| CCOC(=O)CS | inactive |  |
| O=c1[nH]cnc2c1ncn2[C@@H]1O[C@H](CO)[C@@H](O)[C@H]1O | inactive |  |
| CN(C)CCOc1ccccc1Cc1ccccc1 | inactive |  |
| C=CCCCCCCCCO | inactive |  |
| CCCCCCCCOC(=O)CCCCCCCCC(=O)OCCCCCCCC | inactive |  |
| CCCCCCOc1ccc(N)cc1 | 35.6 µM (active) |  |
| CCCC1CCC(=O)O1 (stereo unspecified) | inactive |  |
| c1ccc(CN(CC2=NCCN2)c2ccccc2)cc1 | inactive |  |
| COC(=O)c1ccc(OC)cc1 | inactive |  |
| Cc1nc(N)nc(N)c1-c1ccc(Cl)c(Cl)c1 | inactive |  |
| Oc1ccccc1F | inactive |  |
| O=C(O)c1ccccc1Nc1cc(Cl)ccc1C(=O)O |  | 34.1% [at 23.6 µM] |
| C[C@]12C(=O)OC(=O)[C@H]1[C@H]1C=C[C@@H]2C1 | inactive |  |
| COC(C)CCO (stereo unspecified) | inactive |  |
| Cc1cccc(C)c1NC(=O)CN1CCCCCC1 | inactive |  |
| Clc1cccc(-c2cc(Cl)cc(Cl)c2)c1 | inactive |  |
| C=CC1CO1 (stereo unspecified) | inactive |  |
| CCCOc1ccc2c(c1)CC[C@@H]1[C@@H]2CC[C@]2(C)C(OC)CC[C@@H]12 (stereo partly specified) | inactive |  |
| CS(=O)(=O)c1ccc([C@@H](O)[C@@H](CF)NC(=O)C(Cl)Cl)cc1 | inactive |  |
